The whole screen tested about 320,000 compounds, of which about 1,300 (0.41%) were called active. Another 3% or so got no clear call; they are omitted. How the calls were made is not given here. Only a sample is shown. Potency and affinity values are given separately.
assay: growth inhibition of non-replicating M. tuberculosis (AID 488890); settings: Mycobacterium tuberculosis non-replicating, at 25 µM, stronger effect = higher value;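 further: plate controls were DMSO cells for no effect and high antibiotic wells for full effect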

Row | Structure (SMILES) | inhibition
1 | C/C(=N\NC(N)=O)c1cccc(Cl)c1 | -5.88%
2 | C/C(=N\NC(=O)c1ccccc1O)C1CC1 | -6.46%
3 | CC(/C=C/c1ccccc1)=N\NC(=O)CCc1ccccc1 | -7.22%
4 | CCOc1ccc(OCc2ccc(C(=O)N/N=C(\C)c3ccccn3)cc2)cc1 | 94.8%
5 | C/C(CCc1ccccc1)=N\NC(=O)CCc1ccccc1 | 2.92%
6 | CSC(=NNC(=O)c1ccccc1O)SC | 14.8%
7 | CCOc1ccc(/C(C)=N\NC(=O)Cc2ccccc2)cc1 | 3%
8 | CCC/C(=N/NC(=O)c1cccc(Cl)c1)c1ccccc1 | 76.9%
9 | O=C(NCc1nnc(SCC(=O)N2CCC(Cc3ccccc3)CC2)o1)c1ccccc1F | 47.1%
10 | CCCCn1c(N)c(N(C)C(=O)c2cc3c(s2)CCCCC3)c(=O)[nH]c1=O | 19.5%
11 | Cc1ccc(N(CC(=O)NCc2ccco2)C(=O)CCC(=O)Nc2nccs2)cc1C | -4.11%
12 | CCc1ccc(NC(=O)CSc2nc(O)cc(=O)n2C2CCCC2)cc1 | 37.7%
13 | COc1ccc(Cl)cc1NC(=O)CN(C)C(=O)c1cc(=O)c2ccccc2o1 | -2.49%
14 | CCOC(=O)c1sc(NC(=O)CSc2ccccn2)c(C#N)c1C | 5.94%
15 | CC(=O)N(Cc1ccccc1)Cc1cn(CCC#N)nc1-c1cccc([N+](=O)[O-])c1 | -6.03%
16 | CC(=O)N1CCC(=NNC(=O)c2cc3ccccc3cc2O)CC1 | 4.69%
17 | CC(/C=C/c1ccco1)=N\NC(=O)c1cccnc1 | 12.9%
18 | C/C(=N\NC(=O)c1cc2ccccc2cc1O)c1ccc2c(c1)OCO2 | 14.4%
19 | C/C(=N\NC(=O)c1c[nH]c2ccccc12)c1ccc(C)o1 | 33.3%
20 | C/C(CC(=O)N1CCCC1)=N\NC(=O)c1cc2ccccc2cc1O | 7.43%
21 | CC(/C=C/c1ccco1)=N/NC(=O)c1ccccc1Cl | 48.9%
22 | CCCCC(NC(=O)c1ccc(Cl)cc1)C(=O)O (stereo unspecified) | -0.66%
23 | O=C(C[n+]1cccc(CNC(=O)c2ccc(OC(F)F)cc2)c1)Nc1ccccc1Cl | 7.02%

Row | Structure (SMILES) | inhibition
24 | O=C(c1ccc([N+](=O)[O-])cc1)N1CCN(Cc2ccccc2[N+](=O)[O-])CC1 | 12.7%
25 | COc1ccc(C2C(C(=O)NCCN3CCOCC3)c3ccccc3C(=O)N2C2CCCCC2)cc1 (stereo unspecified) | 28.1%
26 | O=C(/C=C/NCc1cccnc1)c1ccc(Br)cc1 | 77.9%
27 | COc1cc(NC(=O)CSc2nc(=O)n(CCN3CCOCC3)c3c2CCC3)cc(OC)c1 | 1.82%
28 | O=C(C1CCCN1S(=O)(=O)c1cccc2nsnc12)N1CCN(c2ccc(F)cc2)CC1 (stereo unspecified) | -10%
29 | COc1ccc(N(CC(=O)Nc2ccc(F)c(Cl)c2)S(=O)(=O)c2c(C)noc2C)cc1 | 19.1%
30 | CCc1noc(C)c1C(=O)OC(C)C(=O)c1c(C)[nH]c2ccccc12 (stereo unspecified) | 26.3%
31 | Cc1cnc(C(=O)OC(C)C(=O)c2c(C)[nH]c3ccccc23)cn1 (stereo unspecified) | 12.1%
32 | CCN(CC)C(=O)CSc1nnc(-c2ccco2)o1 | 18.1%
33 | CCCOc1ccc(C(=O)CCNc2cccc(Cl)c2)cc1 | 74.8%
34 | Cc1cccc(OCCn2cccc2/C=C2/C(=O)NC(=O)N(Cc3ccco3)C2=O)c1 | 49.4%
35 | O=C1NC(=O)N(Cc2ccco2)C(=O)/C1=C/c1cccn1CCOc1ccccc1Cl | 62.6%
36 | O=C(NCCCOc1cccc(CN2CCCCC2)c1)c1ccc(Cl)c(Cl)c1 | 56.6%
37 | COc1cccc(Nc2nc(C)cc(C)c2C(N)=O)c1 | -12.4%
38 | COc1ccc2cc(CN(Cc3cccs3)Cc3nnnn3Cc3ccccc3)c(=O)[nH]c2c1 | 27.5%
39 | Cc1[nH]n(-c2ccccc2)c(=O)c1C(=O)c1cccc(F)c1 | 69%
40 | Cc1[nH]n(-c2ccccc2)c(=O)c1C(=O)c1ccc([N+](=O)[O-])cc1 | 16.4%
41 | Cc1cccc[n+]1CC(=O)/C=C1\N(C)c2ccccc2C1(C)C | -1.75%
42 | COc1ccc(CN2CCC(n3nccc3NC(=O)C3CC3)CC2)c(OC)c1OC | -1.17%
43 | O=S(=O)(NCCN1CCOCC1)c1cc(Cl)ccc1Cl | 10.9%
44 | Cc1cc(C(=O)N/N=C/c2ccc(C)s2)n[nH]1 | 4.06%
45 | Cc1cc(C(=O)N/N=C/c2cccc([N+](=O)[O-])c2O)n[nH]1 | 14.7%
46 | Cc1ccsc1/C=N\NC(=O)c1cc(C(C)(C)C)[nH]n1 | 12.6%

Row | Structure (SMILES) | inhibition
47 | CC(C)(C)c1cc(C(=O)N/N=C/c2ccc(-c3ccccc3[N+](=O)[O-])o2)n[nH]1 | 26.9%
48 | Cc1c(C(=O)OCC[N+]2(C)CCCCC2)oc2ccccc12 | -0.02%
49 | O=C(NCC(c1cccs1)N1CCOCC1)c1cccc([N+](=O)[O-])c1 (stereo unspecified) | 3.78%
50 | O=C(NCC(c1cccs1)N1CCOCC1)c1ccc([N+](=O)[O-])cc1 (stereo unspecified) | -4.42%
51 | CCOCCCN(C(=O)c1snc(C(N)=O)c1N)C(C(=O)NC1CCCC1)c1ccc(O)cc1 (stereo unspecified) | 12.3%
52 | O=C(C1=COCCO1)N(Cc1nnc(-c2ccccc2Cl)o1)C1CC1 | 2.01%
53 | O=C(c1ccc(Cl)s1)N(Cc1nnc(-c2ccccc2Cl)o1)C1CC1 | 31.8%
54 | CCCN(Cc1nnc(-c2ccccc2Cl)o1)C(=O)c1cc2ccccc2o1 | 30.8%
55 | CCCN(Cc1nnc(-c2ccccc2Cl)o1)C(=O)c1oc2ccccc2c1C | -13.1%
56 | COc1ccc(S(=O)(=O)N2CCOC23CCN(S(=O)(=O)c2cc(C)ccc2OC)CC3)cc1 | 5.02%
57 | CC(NC(=O)CC1Sc2ccccc2NC1=O)c1ccccc1 (stereo unspecified) | 0.31%
58 | CCN(CC)C(=O)C(=O)N/N=C/c1ccc(C(=O)OC)cc1 | -0.1%
59 | CCOc1cc2c(cc1OCC)C(c1ccc(C(=O)O)cc1)NCC2 (stereo unspecified) | -6.9%
60 | N/C(=N/OC(=O)c1cccc([N+](=O)[O-])c1)c1cccc([N+](=O)[O-])c1 | 18.3%
61 | Cc1cccc(C(=O)O/N=C(\N)c2cccc([N+](=O)[O-])c2)c1 | 75%
62 | COc1ccc(C(CNC(=O)c2cccc(NC(=O)c3cccs3)c2)N2CCCC2)cc1 (stereo unspecified) | 27.7%
63 | CCn1nc(-c2ccccc2)nc2c(=O)n(C)c(=O)nc1-2 | -28.8%
64 | Cn1nc(-c2ccccn2)nc2c(=O)n(C)c(=O)nc1-2 | 74.7%
65 | CC1(C)CN(c2ccc(Br)cc2Br)C1=O | 8.63%
66 | CCOC(=O)N1CCN(S(=O)(=O)c2ccc(C(=O)N(CCCN(C)C)c3nc4cc(OC)ccc4s3)cc2)CC1 | 8.58%
67 | OCc1ccc(O)c2ncccc12 | 26%
68 | Oc1ccc(CNc2ccccc2F)c2cccnc12 | 38.5%
69 | CCCn1c(C(C)Nc2nc(-c3ccc(C)cc3)cs2)nc2cc(Cl)c(Cl)cc21 (stereo unspecified) | 17.9%

Row | Structure (SMILES) | inhibition
70 | COc1ccccc1NC(=O)Cn1cnc2sc(C(=O)Nc3cc(OC)c(OC)c(OC)c3)c(C)c2c1=O | -13%
71 | Cc1ccc(NC(=S)N2CCC(NC(=O)C3CCCCC3)CC2)cc1C | -8.16%
72 | Cc1nn(CC(=O)NCc2cc3ccccc3[nH]2)c(C)c1[N+](=O)[O-] | -11.5%
73 | COC(=O)c1ccc(NC(=O)c2ccc(NC(=O)c3ccco3)cc2)cc1 | 9.4%
74 | O=C(CNC(=O)c1ccco1)NCC(=O)OCc1ccc(C(=O)Oc2ccc(Cl)cc2)cc1 | 5.36%
75 | O=C(Nc1ccc(OC(=O)c2ccco2)cc1)c1ccco1 | 53.6%
76 | O=C(CNC(=O)c1ccco1)OCc1ccc(C(=O)c2ccccc2)cc1 | 74.7%
77 | O=C(CCN1C(=O)/C(=C\c2ccccc2)SC1=S)NNC(=O)c1ccccc1O | -13.1%
78 | CN(C)CCCNC1CS(=O)(=O)CC1O (stereo unspecified) | -14.7%
79 | CCOC(=O)C1=C(C)NC2=C(C(=O)CC(C)(C)C2)C1c1ccc2c(c1)CCCN2C (stereo unspecified) | 58.9%
80 | COCCN1C(=O)/C(=C/c2c(OC)cc(OC)cc2OC)C(=O)N(c2ccccc2)C1=O | 2.58%
81 | Cc1cccc(NC(=O)CC(=O)Nc2cccc(C)c2)c1 | 17.8%
82 | CCOC(=O)c1c(NC(C)=O)sc2c(OC)c(Br)ccc12 | 3.98%
83 | CCOC(=O)c1c(NC(C)=O)sc2c(O)c(Br)ccc12 | 33.9%
84 | Cc1onc(-c2c(F)cccc2Cl)c1C(=O)N(Cc1ccccc1)C(C)C | 7.25%
85 | CC1CC(C)CN(S(=O)(=O)c2ccc3oc(=O)ccc3c2)C1 (stereo unspecified) | -8.91%
86 | COC(=O)c1ccccc1NC(=O)CCCn1nc([N+](=O)[O-])cc1C | 1.55%
87 | CC1CCC(NC(=O)c2cc3ccccc3cc2O)CC1 (stereo unspecified) | 38.1%
88 | CC(C)OC(=O)c1cccc2c1C(=O)c1ccccc1-2 | 1.02%
89 | COC(=O)c1cc2c(C)c(C)c3ccccn3c-2c1C(=O)OC | 2.38%
90 | Cc1cc(C(=O)CCC(=O)Nc2ncccc2C)c(C)s1 | 25.8%
91 | CS(=O)(=O)N1CCc2cc(S(=O)(=O)Nc3ccc4c(c3)OCCO4)ccc21 | 5.57%
92 | CCOc1ccc(C(=O)Nc2nnn(CC)n2)cc1 | -19.1%

Row | Structure (SMILES) | inhibition
93 | Cc1cccc(OCC(=O)Nc2nnn(C)n2)c1C | 7.29%
94 | CCn1nnc(NC(=O)COc2ccc([N+](=O)[O-])cc2)n1 | 15.6%
95 | Cc1ccc(OCC(=O)Nc2nnn(C)n2)c(C)c1 | -10.8%
96 | NC(N)=NS(=O)(=O)c1ccc(NC(=S)NC(=O)c2ccc(Br)cc2)cc1 | 2.25%
97 | CN(C)CCC#CC1(O)c2ccccc2-c2ccccc21 | -5.2%
98 | CCc1ccc(CNC(=O)c2ccc3nc(C4CCCCC4)oc3c2)nc1 | 56.5%
99 | O=C1c2ccccc2C(=O)N1CC#CCN1CCN(C(c2ccccc2)c2ccccc2)CC1 | -1.98%
100 | c1ccc(Cc2nc(-c3ccccn3)no2)cc1 | 16.8%
101 | c1ccc(-c2noc(C3CCCCC3)n2)nc1 | 18.3%
102 | c1ccc(CCc2nc(-c3cccnc3)no2)cc1 | 20%
103 | c1ccc(-c2noc(CC3CCCCC3)n2)cc1 | 69.6%
104 | CC(=O)CC1=NC(C)(C)Cc2ccccc21 | 0.57%
105 | c1ccc(CNc2ccc3ccccc3n2)nc1 | 21.1%
106 | COc1cc2c(cc1NC(=O)COC(=O)C1CC(=O)N(Cc3ccco3)C1)oc1ccccc12 (stereo unspecified) | 6.37%
107 | Cc1ccc(-n2c(-c3ccncc3)nnc2-c2cccs2)cc1 | -0.27%
108 | O=C(c1ccc([N+](=O)[O-])s1)N1CCN(c2ccccc2)CC1 | -13.2%
109 | COc1ccccc1N1CCN(C(=O)c2cc(C(=O)N3CCN(c4ccccc4OC)CC3)cc([N+](=O)[O-])c2)CC1 | 12.5%
110 | O=C(c1cccc([N+](=O)[O-])c1)N1CCN(c2cccc(Cl)c2)CC1 | 38.1%
111 | COc1ccccc1N1CCN(C(=O)c2ccc(Br)s2)CC1 | 70.2%

From PubChem BioAssay AID488890 (Southern Research Specialized Biocontainment Screening …, 2010)
